Compound activity deposited in PubChem BioAssay by several laboratories.
A1 inh: inhibitors of the anti-apoptotic protein A1, read as caspase activation | 0.066% of 330,000 active | caspase activation, % (no concentration beside the values) | MEF A1-2A-BIM cells, Caspase-Glo 3/7 luminescence, 3 h; percent of clofoctol response, vehicle zero;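 active means over half of replicate activation scores above 10%, or exactly half above 10 with the replicate mean above 10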
Neddylation inh: inhibitors of human cullin neddylation. AID 651699. 0.58% of 360,000 active. TR-FRET cullin neddylation, biochemical. inhibition, % at 25 µM. P61081+Q13564; in the data active means inhibition above about 36%
GSIS activator: GLuc luminescence reporter in INS-1E cells, primary screen for activators of glucose-dependent secretion of insulin | 0.61% of 370,000 active | INS-1E GLuc reporter insulin secretion, 2-3 h | activation, % at 16.6 µM;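 active means lowest replicate activation of at least 40%, so every replicate reaches that level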;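 further: 0% = median of neutral control wells and 100% = median of IBMX positive control wells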
Vif imaging: blocks HIV Vif function | HEK293T cells, Vif self-association by quenched fluorescence, imaging, 24 h | inhibition, % at 7.49 µM | 0.35% of 340,000 active | AID 602346; in the data active means inhibition above about 50%, passing the limit was not always enough
dFosB act: activators of mouse delta FosB homodimer. 0.99% of 340,000 active. activation, % at 25 µM. purified delta FosB, TAMRA-CDK5 oligo fluorescence polarization; percent of positive-control signal above neutral wells;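 active means mean activation above about 17%, with every replicate also reaching it, limit read from the data, passing the limit was not always enough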
Target sequence (P13346 whole entry, looked up): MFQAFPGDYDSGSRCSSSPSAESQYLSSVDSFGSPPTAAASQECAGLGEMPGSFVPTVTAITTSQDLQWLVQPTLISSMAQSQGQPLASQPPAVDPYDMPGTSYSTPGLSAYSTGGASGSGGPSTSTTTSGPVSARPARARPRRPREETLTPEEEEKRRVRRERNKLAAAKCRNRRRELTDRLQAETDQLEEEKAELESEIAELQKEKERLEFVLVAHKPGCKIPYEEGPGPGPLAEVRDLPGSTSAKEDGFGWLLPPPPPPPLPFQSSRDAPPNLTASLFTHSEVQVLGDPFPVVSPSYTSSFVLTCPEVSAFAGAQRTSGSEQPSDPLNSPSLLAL
An asterisk follows results filed as active; ? = inconclusive; / = no result given. Rows were chosen to be rich in hits. Some 1.9% of all compounds tested hit in one or more screens of this group.

SMILES	A1 inh	Neddylation inh	GSIS activator	Vif imaging	dFosB act
COc1cccc(-c2ccc([C@@H]3[C@@H](CO)N4C(=O)CN(C(=O)C5CC5)C[C@@H]34)cc2)c1	/	/	-6	/	/
O=C(Nc1nccs1)c1cc(N2CCOCC2)nc2ccccc12	-1	30	46*	5	-7
Cc1cc(NC(=O)c2cc(-c3ccccn3)nc3ccc(Br)cc23)no1	1	-102	1	2	58*
COc1ccc(N=C2NC(=O)S/C2=C\c2ccc(N(C)C)cc2)cc1	-1	-28	/	104*	-1
COc1ccccc1C#Cc1ccc([C@@H]2[C@@H](CO)N(C(=O)C3CCCC3)[C@H]2C#N)cc1	/	/	-5	/	/
COC(=O)C1SCC2C(=O)N(Cc3cccc(C)c3)CC(=O)N21 (stereo unspecified)	0	0	-3	128*	-6
CCOc1ccc(CCNC(=O)COC(=O)/C=C/c2ccco2)cc1OCC	0	-5	44*	5	-10
COC(C)(C)c1cc(C(C)(C)C)nc(N)n1	1	-1	48*	-3	0
COc1ccc(C2=NOC(C(=O)NCc3ccccn3)C2)cc1OC (stereo unspecified)	0	-5	94*	-4	-1
C[C@@H]1CCCCO[C@H](CN(C)S(=O)(=O)c2ccccc2)[C@H](C)CN([C@H](C)CO)C(=O)c2cc(NS(C)(=O)=O)ccc2O1	/	/	-4	/	/
CCOc1ccc(CCNC(=O)Nc2ccccc2C)cc1OCC	0	3	9	0	-6
C[C@H]1CN([C@@H](C)CO)C(=O)c2cccc(NC(=O)NC3CCCCC3)c2O[C@@H]1CN(C)CC1CC1	/	/	-2	/	/
Fc1ccc(-c2cc(C(F)(F)F)nc(-n3cncn3)n2)cc1	1	8	52*	7	-9
COc1ccc(C(=O)NNC(=O)C(C)NC(=O)c2ccccc2NC(=O)c2ccco2)cc1 (stereo unspecified)	1	17	6	-7	4
Cc1cc2nc(-c3ccc(=O)[nH]c3)n(C)c2cc1C	0	28	-6	-10	-1
CCOC(=O)Cc1nn(Cc2ccccc2)c(=O)c2ccccc12	1	0	89*	?	-6
COC(=O)c1cccc(NC(=O)c2ccco2)c1	1	2	/	0	1
COc1ccc(S(=O)(=O)N(C)C[C@H]2OCCCC[C@@H](C)Oc3ccc(NC(=O)CCCN(C)C)cc3C(=O)N([C@@H](C)CO)C[C@@H]2C)cc1	/	/	6	/	/
COc1ccccc1CNC(=O)CCc1c(C)nc2cc(-c3ccccc3OC)nn2c1C	0	/	-8	-7	-11
CCC(=O)N1CCN(c2ccc(NC(=O)c3ccc([N+](=O)[O-])o3)cc2)CC1	/	-46	-44	73*	-6
C[C@@H]1CCCCO[C@H](CN(C)C)[C@@H](C)CN([C@H](C)CO)C(=O)c2cc(NC(=O)Nc3ccc(F)cc3)ccc2O1	/	/	3	/	/
CCOc1ccc2oc(C(=O)NCC(c3ccco3)N(C)C)c(C)c2c1 (stereo unspecified)	/	47*	12	5	-13
O=C(COC(=O)C1CCC1)NC(=O)c1ccccc1	1	-2	42*	-8	2
CN1C(=O)NC(c2ccc(O)cc2)C2=C1CN(c1ccccc1)C2=O (stereo unspecified)	-1	32	43*	/	2
N#Cc1c(NCCN)nc(NCc2ccccc2)c2c1CCN(Cc1ccccc1)C2	/	/	/	9	24*
SMILES	A1 inh	Neddylation inh	GSIS activator	Vif imaging	dFosB act
CCN(CC)C(=O)CSc1nc(N)c(C#N)c(-c2cccs2)c1C#N	0	-173	/	-3	5
CC(NC(=O)c1ccccc1NC(=O)c1ccccc1)C(=O)N1CCOCC1 (stereo unspecified)	0	5	/	-3	-4
CCOC(=O)c1c(NC(=O)C2COc3ccccc3O2)sc2c1CCN(Cc1ccccc1)C2 (stereo unspecified)	1	4	-37	-8	-3
COc1ccc(C2N(c3ccccc3)C(=O)C2(F)F)cc1OC (stereo unspecified)	0	5	44*	-2	7
Cc1noc(C)c1S(=O)(=O)N(C)C[C@@H]1OCCCC[C@@H](C)Oc2ccc(NS(=O)(=O)c3ccc(Cl)cc3)cc2C(=O)N([C@@H](C)CO)C[C@@H]1C	/	/	-3	/	/
O=C(C[C@H]1CC[C@@H]2NC[C@@H](O)COC[C@H]2O1)NCc1ccc(Oc2ccccc2)cc1	/	/	-2	/	/
CC1CC1C(=O)Nc1cc(C(F)(F)F)ccc1N1CCOCC1 (stereo unspecified)	1	-8	48*	-29	4
